# In the supplement of paper PMC10981050:
# System: K562
# Experiment: cell viability relative to vehicle control; higher = less cytotoxic
# Settings: 10 µM; SRSF2 genotype: SRSF2 wt/wt
# How it was run: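 Four leukaemia lines, as CRISPR-edited mutant clones and isogenic wild-type clones, were tested against Selleck bioactive, kinase and epigenetic probe libraries after removal of identity-inconsistent compounds. Cells were exposed to a single 10 µM dose for 48 h, and CellTiter-Glo luminescence was then read. Viability was calculated relative to the on-plate vehicle control.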
row,SMILES,cell viability
1,O=C(O)c1ccc(C=C2SC(=S)N(c3cccc(C(F)(F)F)c3)C2=O)cc1,95.1%
2,Cc1cn([C@H]2C[C@H](O)[C@@H](CO)O2)c(=O)[nH]c1=O [Thymidine],98.2%
3,C[C@]12CC[C@@H]3c4ccc(OC(=O)c5ccccc5)cc4CC[C@H]3[C@@H]1CC[C@@H]2O [Estradiol Benzoate],77.2%
4,O=C(O)c1ccc(Cl)cc1O [4-Chloro-2-hydroxybenzoic acid],98.6%
5,C[C@H]1O[C@@H](Oc2c(-c3cc(O)c(O)c(O)c3)oc3cc(O)cc(O)c3c2=O)[C@@H](O)[C@@H](O)[C@@H]1O [Myricitrin (Myricitrine)],99.4%
6,OC[C@H]1O[C@H](OCC2O[C@@H](O)[C@H](O)[C@@H](O)[C@@H]2O)[C@H](O)[C@@H](O)[C@H]1O (stereo not given in full) [Melibiose],106%
7,CO[C@@]12[C@H](COC(N)=O)C3=C(C(=O)C(C)=C(N)C3=O)N1C[C@@H]1N[C@@H]12 [Mitomycin C],21%
8,CN1C(C(=O)Nc2ccccn2)=C(O)c2ccccc2S1(=O)=O [Piroxicam (Feldene)],100%
9,NC(=O)c1cn(Cc2c(F)cccc2F)nn1 [Rufinamide (Banzel)],106%
10,O=c1c(-c2ccc(O[C@@H]3O[C@H](CO)[C@@H](O)[C@H](O)[C@H]3O)cc2)coc2cc(O)cc(O)c12 [Sophoricoside],116%
11,CCOc1cc([C@@H](CS(C)(=O)=O)N2C(=O)c3cccc(NC(C)=O)c3C2=O)ccc1OC,94.5%
12,Cc1cc2c(C(=O)NCC(C)c3ccccc3)c(O)c(O)cc2c(O)c1-c1c(C)cc2c(C(=O)NCC(C)c3ccccc3)c(O)c(O)cc2c1O (stereo not given) [Sabutoclax],2.42%
13,O=S(=O)(NCCSSCCNS(=O)(=O)c1cc(Cl)ccc1Cl)c1cc(Cl)ccc1Cl,69.5%
14,CCN(CC)c1ccc2cc(C(=O)O)c(=O)oc2c1 [7-(Diethylamino)coumarin-3-carboxylic acid],105%
15,CCOC(=O)[C@H](CCc1ccccc1)N[C@@H](C)C(=O)N1[C@H](C(=O)O)C[C@@H]2CCC[C@@H]21 [Ramipril (Altace)],89.9%
16,O=c1oc2c(O)c(O)cc3c(=O)oc4c(O)c(O)cc1c4c23 [Ellagic acid],93.7%
17,OCC1OC(OC2OC(CO)C(O)C(O)C2O)C(O)C(O)C1O [D-(+)-Trehalose Anhydrous],114%
18,O=c1[nH]cnc2[nH]ncc12 [Allopurinol Sodium (Aloprim)],90.5%
19,Cc1cc(C2CCCCC2)n(O)c(=O)c1 [Ciclopirox (Penlac)],42.2%
20,CC(=O)CCc1ccccc1 [Benzylacetone],104%

row,SMILES,cell viability
1,Clc1ccc(C(Cn2ccnc2)OCc2c(Cl)cccc2Cl)c(Cl)c1 (stereo not given) [Isoconazole nitrate (Travogen)],68.3%
2,COc1c(O)c(C)cc2c1C(=O)c1c(O)cccc1C2=O [Obtusifolin],107%
3,NCCOCCOCCNC(=O)Cc1ccc(Nc2nc(NCc3ccc(F)cc3)nc(NCC3CCCCC3)n2)cc1 [AP-III-a4 (ENOblock)],87.5%
4,CC(=O)OC(CC(C)C1=C2CC(O)C3C4(C)CCC(=O)C(C)(C)C4CCC3(C)C2(C)CC1)C1OC1(C)C (stereo not given) [Alisol B Acetate],87.8%
5,O=C(c1cccc(Cl)c1F)N1CCN(Cc2cccc(Nc3nccs3)n2)CC1,56.6%
6,O=C(/C=C/n1cnc(-c2cc(C(F)(F)F)cc(C(F)(F)F)c2)n1)N1CC(F)(F)C1,11.8%
7,CC(=O)Cc1cc(=O)c2c(C)cc(O)c([C@@H]3O[C@H](CO)[C@@H](O)[C@H](O)[C@H]3O)c2o1 [Aloesin],102%
8,CCOC(=O)c1c(C)n(C)c2ccc(O)cc12 [Mecarbinate],99.8%
9,CC(/C=C/C=C(\C)C(=O)O[C@@H]1O[C@H](CO)[C@@H](O)[C@H](O)[C@H]1O)=C\C=C\C=C(C)\C=C\C=C(/C)C(=O)O[C@@H]1O[C@H](CO[C@@H]2O[C@H](CO)[C@@H](O)[C@H](O)[C@H]2O)[C@@H](O)[C@H](O)[C@H]1O [Crocin II],99.8%
10,Cc1c(C)c(NCC(=O)N(C)C2CCN(Cc3ccc(C(N)=O)cc3)CC2)c(C)c(C)c1N,100%
11,C[C@@H]1C[C@H]2[C@@H]3CCC4=CC(=O)C=C[C@]4(C)[C@@]3(Cl)[C@@H](O)C[C@]2(C)[C@@]1(OC(=O)c1ccco1)C(=O)CCl [Mometasone furoate],92.2%
12,N=C(N)c1ccc(OCCCCCOc2ccc(C(=N)N)cc2)cc1 [Pentamidine isethionate],55.9%
13,CC(=O)OC/C=C(/C)CCC=C(C)C [Neryl acetate],100%
14,CN1CCN(CCCN2c3ccccc3Sc3ccc(C(F)(F)F)cc32)CC1 [Trifluoperazine 2HCl],46.2%
15,COc1ccc2[nH]cc(CCNC(C)=O)c2c1 [Melatonin],100%
16,Clc1cccc(-c2nnnn2Cc2cccnc2)c1Cl,106%
17,C[C@@]12C[C@H](c3ccoc3)O[C@@]13C[C@H](OC3=O)[C@H]1[C@H]2C[C@@H]2C[C@H]1C(=O)O2 [Diosbulbin B],102%
18,COc1c(O[C@@H]2O[C@H](CO)[C@@H](O)[C@H](O)[C@H]2O)cc2occ(-c3ccc(O)cc3)c(=O)c2c1O [Tectoridin],84.8%
19,COc1ccc(C2CNC(=O)C2)cc1OC1CCCC1 (stereo not drawn) [S-(+)-Rolipram],102%
20,O=C(O)[C@]1(Cc2cccc(Nc3nccs3)n2)CC[C@@H](Oc2cccc(Cl)c2F)CC1,18.6%
